Test results taken from PubChem BioAssay AID624117 (National Center for Advancing Translational Sciences (NCATS), 2012).
Results filed as inconclusive are left out. The source made the active and inactive calls. Calls follow the shape of the dose curve; as a rule, active = well fitted curve in the direction sought with a large enough effect; inconclusive = small, poorly fitted or top-dose-only effect, or another doubt; inactive = no such curve, though single readings can be large or run the other way.

test: qHTS Assay for Rab9 Promoter Activators: Hit Validation Using Renilla Luciferase Read-Out; conditions: Huh7 NPC1 promoter Renilla luciferase reporter, 24 h; series mostly up to 76.9 µM
Method in brief: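 Huh7 cells stably carrying NPC promoter-luciferase, 1,500 cells/well, exposed to compound for 24 h at 37 deg C. Luminescence read 10 min after […] addition; validation of firefly-read primary hits.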

Potency, inactive:
COc1ccc(/C=C\c2onc(C)c2S(=O)(=O)N2CCC(C(=O)NCCC(C)C)CC2)cc1, CCCOP(=O)(c1ccc(N(C)C)cc1)C(O)c1cccnc1 (centres undefined), COC(=O)CSc1nc2cc3c(cc2cc1C#N)OCO3, Cn1c(SCc2ccccc2)nnc1-c1cnccn1, CCOc1cc(C(=O)N=c2sccn2C)ccc1OC(F)F, CC(C)CC(=O)N1CCN(c2ccc(NC(=O)c3ccco3)cc2)CC1, Cc1cccc(NC(=O)CSc2nc3ccccc3o2)c1, C=CCc1ccc(OCCOCCNCCOC)c(OC)c1, Cc1nc(SCC(=O)NC(=O)NC(C)(C)C)nc(C)c1C, Brc1ccccc1-c1nnc(CSc2nnc3sc4ccccc4n23)o1, O=C(COC(=O)c1ccc(-c2nnc(-c3ccccc3)o2)cc1)c1ccccc1, CCN(CC(=O)N(CC(C)C)c1c(N)n(CC(C)C)c(=O)[nH]c1=O)Cc1nc2ccccc2c(=O)[nH]1, CCCN(CCC)CCCNC(=O)c1cc2cc3ccc(Cl)cc3nc2o1, CCOC(=O)CSc1nc2cc(C)ccc2cc1C#N, COc1ccccc1CNC(=O)COc1ccc(C)cc1, COc1ccc(C(=O)OCC(=O)N2CCCC2=O)c(OC)c1, Fc1ccc(-c2nc3nc4ccccc4nc3n2Cc2ccco2)cc1, CC1=C(C(=O)OC2CCCC(C)C2)C(c2ccccc2)NC(=O)N1 (centres undefined), NCCOc1ccccc1-c1ccccc1, Cc1ccc(S(=O)(=O)N2CCN(c3cnn(C)c(=O)c3Cl)CC2)cc1, Cc1ccc(NC(=O)NC(=O)c2ccccc2)cc1F, OCCC1CN(Cc2nc3ccccc3s2)CCN1C1CCCC1 (centres undefined), CCN(Cc1nc2cc(Cl)ccc2c(=O)[nH]1)C(=O)C1CC(=O)N(c2cccc3ccccc23)C1 (centres undefined), Cc1ccc(NC(=O)c2cccc(N3C(=O)CCC3=O)c2)nc1, CC(C)(C)NC(=S)NNC(=O)c1ccc2ncccc2c1, COCCSc1ncnc2c1oc1nc3c(cc12)COC(C)(C)C3, COc1ccc(-c2cc(C(=O)Nc3ccccc3F)on2)cc1, COc1ccc(-n2cc(-c3ccc(Cl)cc3)[nH]c2=S)cc1, COc1ccc(-c2nnc(SCC(=O)/C(C#N)=C(\C)N)o2)cc1, COc1cccc(CNC(=O)CN(c2cc(C)cc(C)c2)S(=O)(=O)c2c(C)noc2C)c1, COCCNC(=O)CN1C(=O)NC(c2ccccc2)(c2ccccc2)C1=O, COC(=O)c1ccccc1S(=O)(=O)NNC(=O)Nc1ccccc1, COC(=O)c1ccccc1NC(=O)c1ccc(-c2ccc(Br)cc2)o1, COCc1cc(C)nc(N/N=C/c2ccc(-c3ccc(Cl)cc3[N+](=O)[O-])o2)c1C#N, CCCc1cc(C(=O)Nc2ccccc2SC)no1, Cc1ccc(N=Cc2sc(O)c3ccccc23)c(C)c1, CCC(C)(C)NC(=O)C(c1ccc(OC)cc1)N(Cc1cccs1)C(=O)CCC(=O)Nc1cc(C)on1 (centres undefined), COc1ccc(NC(=O)CSc2ccc([N+](=O)[O-])cc2)cc1S(=O)(=O)N1CCOCC1, COc1ccc([N+](=O)[O-])cc1COc1ccc2c(-c3ccccc3)cc(=O)oc2c1
